The supplement of paper PMC10849652
The full data set covers some 7,900 targets. This sample favours those with a hit. About 0.6% of all pairs of compound and target were hits. Values without a mark were called inactive.

How the values were obtained:
Experiment in all cases: log2 fold change, soluble protein after heating vs DMSO (PISA); higher = thermal stabilisation; K562 cells, 10 uM, 30 min; active = over 0.2 and 3.5 SD of the protein, either way, in both replicates (recomputed)
[1] = compound: C1COCCN1CCN2C3=CC=CC=C3N=C2NC(=O)C4=CC(=CC=C4)[N+](=O)[O-] [IRAK-1-4 Inhibitor I]
In short: (§1)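 K562 cells at 2×10^6 cells/mL were treated for 30 min with 10 μM compound, and aliquots were heated for 3 min over 48°C-58°C before pooling. Extraction used PBS with 0.5% NP-40 at 4°C, and soluble protein was the supernatant after 21,000xg for 90 min, measured by TMTpro 16plex LC-MS/MS with channel sums equalised. Thermal stability values, relative to control samples and from duplicates, are log2 fold changes.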

[2] = compound: C=CC(=O)N1CCC[C@@H](n2nc(-c3ccc(Oc4ccccc4)cc3)c3c(N)ncnc32)C1 [ibrutinib]
In short: as §1

[3] = compound: CC(=O)c1cnc2ccc(-c3cc(Cl)c(O)c(Cl)c3)nc2c1N[C@H]1CC[C@H](CN(C)C)CC1
In short: as §1

[4] = compound: CC(C)(C)Cn1c(N)nc2ccc(-c3[nH]c(C(C)(C)C)nc3-c3ccc(F)cc3)nc21 [ralimetinib]
In short: as §1

[5] = compound: CC(C)(O)CC(=O)NCCn1ccc2ncnc(Nc3ccc(Oc4cccc(C(F)(F)F)c4)c(Cl)c3)c21
In short: as §1

[6] = compound: CC(C)C1=C2N=C(C=C(N2N=C1)NCC3=CC=CC=C3)NCCCCCCN
In short: as §1

[7] = compound: CC(C)C[C@@H](C=O)NC(=O)[C@H](CC(C)C)NC(=O)[C@H](CC(C)C)NC(=O)OCc1ccccc1
In short: as §1

[8] = compound: CC(C)N(C[C@H]1O[C@@H](n2cnc3c(N)ncnc32)[C@H](O)[C@@H]1O)[C@H]1C[C@@H](CCc2nc3cc(C(C)(C)C)ccc3[nH]2)C1 [pinometostat]
In short: as §1

[9] = compound: CC1=C(C(CC(=O)N1)C2=CC=C(C=C2)C(F)(F)F)C(=O)NC3=C(C=C4C(=C3)C=NN4)F
In short: as §1

[10] = compound: CC1=C(C2=C(C=C1)C(=O)C3=CC=CC=C3N2CCCN)C
In short: as §1

[11] = compound: CC1=C(C=C(C=C1)NC(=O)C2=CC(=CC=C2)C(C)(C)C#N)NC3=CC4=C(C=C3)N=CN(C4=O)C
In short: as §1

[12] = compound: CC1=C(C=C(C=C1)NC(=O)C2=CC(=CC=C2)N(C)C)NC(=O)C3=CC=C(C=C3)O
In short: as §1

[13] = compound: CC1=CC=C(C=C1)SC2=C3C=C(SC3=CN=C2)C(=O)N
In short: as §1

[14] = compound: CC1=NC(=CC=C1)C2=C(N=C(N2)C(C)(C)C)C3=CC4=NC=CN=C4C=C3
In short: as §1

[15] = compound: CCCCN(Cc1ccc(C(=O)NO)cc1)C(=O)Nc1ccccc1 [Nexturastat A]
In short: as §1

[16] = compound: CCCS(=O)(=O)Nc1ccc(F)c(C(=O)c2c[nH]c3ncc(-c4ccc(Cl)cc4)cc23)c1F [vemurafenib]
In short: as §1

[17] = compound: CCCS(=O)(=O)Nc1ccc(F)c(C(=O)c2c[nH]c3ncc(Cl)cc23)c1F
In short: as §1

[18] = compound: CCCc1cc(C)[nH]c(=O)c1CNC(=O)c1cc(-c2ccnc(N3CCN(C)CC3)c2)cc2c1cnn2C(C)C
In short: as §1

[19] = compound: CCN(CC)Cc1ccc2cc(COC(=O)Nc3ccc(C(=O)NO)cc3)ccc2c1 [givinostat]
In short: as §1

[20] = compound: CCN(CCCOc1ccc2c(Nc3cc(CC(=O)Nc4cccc(F)c4)[nH]n3)ncnc2c1)CCOP(=O)(O)O [barasertib]
In short: as §1

GSR (UniProt P00390)
Sequence of UniProt P00390 (P00390 whole entry, looked up): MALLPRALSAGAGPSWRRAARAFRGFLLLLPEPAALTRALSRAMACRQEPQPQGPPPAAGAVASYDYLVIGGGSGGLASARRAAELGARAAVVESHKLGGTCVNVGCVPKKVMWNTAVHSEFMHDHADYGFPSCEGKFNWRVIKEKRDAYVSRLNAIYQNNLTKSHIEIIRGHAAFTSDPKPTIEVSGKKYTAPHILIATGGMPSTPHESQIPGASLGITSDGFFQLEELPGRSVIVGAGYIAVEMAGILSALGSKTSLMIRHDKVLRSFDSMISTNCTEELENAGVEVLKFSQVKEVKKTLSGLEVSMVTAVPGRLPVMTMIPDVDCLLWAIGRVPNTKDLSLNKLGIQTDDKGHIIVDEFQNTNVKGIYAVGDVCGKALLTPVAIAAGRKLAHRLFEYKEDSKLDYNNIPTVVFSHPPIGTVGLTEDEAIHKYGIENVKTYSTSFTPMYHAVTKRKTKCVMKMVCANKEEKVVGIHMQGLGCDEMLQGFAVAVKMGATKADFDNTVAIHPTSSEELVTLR
log2 fold change [1]: 0.037 | log2 fold change [2]: -0.005 | log2 fold change [3]: -0.011 | log2 fold change [4]: -0.021 | log2 fold change [5]: -0.015 | log2 fold change [6]: 0.082 | log2 fold change [7]: 0.023 | log2 fold change [8]: -0.05 | log2 fold change [9]: -0.005 | log2 fold change [10]: -0.003 | log2 fold change [11]: -0.011 | log2 fold change [12]: 0.022 | log2 fold change [13]: 0.016 | log2 fold change [14]: 0.007 | log2 fold change [15]: -0.073 | log2 fold change [16]: -0.027 | log2 fold change [17]: 0.02 | log2 fold change [18]: -0.026 | log2 fold change [19]: -0.253 (active) | log2 fold change [20]: -0.03

HDAC1 (UniProt Q13547)
Sequence of UniProt Q13547 (Q13547 whole entry, looked up): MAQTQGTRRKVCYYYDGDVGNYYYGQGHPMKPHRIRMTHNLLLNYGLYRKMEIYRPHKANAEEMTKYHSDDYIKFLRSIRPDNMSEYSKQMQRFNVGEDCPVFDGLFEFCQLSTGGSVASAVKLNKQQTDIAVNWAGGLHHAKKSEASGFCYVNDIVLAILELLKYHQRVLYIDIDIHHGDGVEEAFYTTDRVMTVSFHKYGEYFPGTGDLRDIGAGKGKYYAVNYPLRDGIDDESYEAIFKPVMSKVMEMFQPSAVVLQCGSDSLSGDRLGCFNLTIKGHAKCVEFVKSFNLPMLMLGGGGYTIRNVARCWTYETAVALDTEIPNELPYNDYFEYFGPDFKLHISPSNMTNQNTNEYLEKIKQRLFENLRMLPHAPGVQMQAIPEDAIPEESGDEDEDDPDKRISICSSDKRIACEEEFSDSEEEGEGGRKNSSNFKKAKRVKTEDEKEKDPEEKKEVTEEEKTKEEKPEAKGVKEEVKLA
log2 fold change [1]: -0.033 | log2 fold change [2]: -0.052 | log2 fold change [3]: 0.056 | log2 fold change [4]: 0.02 | log2 fold change [5]: -0.021 | log2 fold change [6]: -0.009 | log2 fold change [7]: -0.067 | log2 fold change [8]: 0.03 | log2 fold change [9]: 0.003 | log2 fold change [10]: 0.023 | log2 fold change [11]: -0.11 | log2 fold change [12]: -0.039 | log2 fold change [13]: 0.051 | log2 fold change [14]: 0.034 | log2 fold change [15]: 1.45 (active) | log2 fold change [16]: 0.051 | log2 fold change [17]: 0.14 | log2 fold change [18]: -0.118 | log2 fold change [20]: 0.024

FASTKD1 (UniProt Q53R41)
Sequence of UniProt Q53R41 (Q53R41 whole entry, looked up): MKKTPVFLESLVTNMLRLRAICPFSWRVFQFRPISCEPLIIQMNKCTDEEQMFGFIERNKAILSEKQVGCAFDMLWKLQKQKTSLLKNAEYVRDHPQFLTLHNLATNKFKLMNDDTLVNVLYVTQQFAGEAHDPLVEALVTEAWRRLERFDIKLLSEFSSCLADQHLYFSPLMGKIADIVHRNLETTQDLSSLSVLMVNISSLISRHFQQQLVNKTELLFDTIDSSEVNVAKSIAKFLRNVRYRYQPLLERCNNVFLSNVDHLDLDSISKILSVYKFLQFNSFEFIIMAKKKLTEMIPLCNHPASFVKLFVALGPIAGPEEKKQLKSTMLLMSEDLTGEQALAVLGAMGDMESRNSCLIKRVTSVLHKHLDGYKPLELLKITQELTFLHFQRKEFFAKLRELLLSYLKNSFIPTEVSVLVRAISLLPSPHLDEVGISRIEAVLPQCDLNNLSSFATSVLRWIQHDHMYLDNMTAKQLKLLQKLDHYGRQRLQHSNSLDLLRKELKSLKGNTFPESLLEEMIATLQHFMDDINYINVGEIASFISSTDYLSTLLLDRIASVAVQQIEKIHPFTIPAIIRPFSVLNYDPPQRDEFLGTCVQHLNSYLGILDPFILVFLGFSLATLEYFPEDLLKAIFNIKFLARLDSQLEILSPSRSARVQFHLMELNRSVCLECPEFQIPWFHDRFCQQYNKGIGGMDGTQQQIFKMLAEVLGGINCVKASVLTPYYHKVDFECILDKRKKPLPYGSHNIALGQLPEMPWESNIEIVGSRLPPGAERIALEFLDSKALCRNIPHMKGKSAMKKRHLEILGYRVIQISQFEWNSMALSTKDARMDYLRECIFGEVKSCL
log2 fold change [1]: 0.016 | log2 fold change [2]: -0.186 | log2 fold change [3]: -0.043 | log2 fold change [4]: 0.013 | log2 fold change [5]: -0.316 | log2 fold change [6]: -0.047 | log2 fold change [7]: 0.116 | log2 fold change [8]: 0.038 | log2 fold change [9]: -0.345 | log2 fold change [10]: 0.2 | log2 fold change [11]: -0.066 | log2 fold change [12]: -0.138 | log2 fold change [14]: 0.017 | log2 fold change [15]: 0.013 | log2 fold change [16]: 0.065 | log2 fold change [19]: 0.156 | log2 fold change [20]: 0.096

FIBP (UniProt O43427)
Sequence of UniProt O43427 (O43427 whole entry, looked up): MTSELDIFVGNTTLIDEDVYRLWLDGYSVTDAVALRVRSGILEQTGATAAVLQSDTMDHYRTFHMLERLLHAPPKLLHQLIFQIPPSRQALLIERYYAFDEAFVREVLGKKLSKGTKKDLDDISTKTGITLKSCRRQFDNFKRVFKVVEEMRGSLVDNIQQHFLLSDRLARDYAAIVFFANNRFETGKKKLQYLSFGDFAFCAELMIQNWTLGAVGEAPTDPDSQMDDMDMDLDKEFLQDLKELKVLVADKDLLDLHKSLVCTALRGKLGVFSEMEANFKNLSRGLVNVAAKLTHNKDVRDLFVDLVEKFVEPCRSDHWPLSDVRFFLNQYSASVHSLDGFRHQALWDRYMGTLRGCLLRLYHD
log2 fold change [1]: 0.026 | log2 fold change [2]: 0.019 | log2 fold change [3]: -0.146 | log2 fold change [4]: 0.041 | log2 fold change [5]: -0.143 | log2 fold change [6]: 0.018 | log2 fold change [7]: 0.065 | log2 fold change [8]: 0.075 | log2 fold change [10]: -0.039 | log2 fold change [11]: 0.046 | log2 fold change [12]: -0.009 | log2 fold change [13]: 0.001 | log2 fold change [14]: 0 | log2 fold change [15]: -0.009 | log2 fold change [16]: 0.03 | log2 fold change [17]: 0.089 | log2 fold change [18]: 0 | log2 fold change [19]: -0.009 | log2 fold change [20]: -0.071

GSTT1 (UniProt P30711)
Sequence of UniProt P30711 (P30711 whole entry, looked up): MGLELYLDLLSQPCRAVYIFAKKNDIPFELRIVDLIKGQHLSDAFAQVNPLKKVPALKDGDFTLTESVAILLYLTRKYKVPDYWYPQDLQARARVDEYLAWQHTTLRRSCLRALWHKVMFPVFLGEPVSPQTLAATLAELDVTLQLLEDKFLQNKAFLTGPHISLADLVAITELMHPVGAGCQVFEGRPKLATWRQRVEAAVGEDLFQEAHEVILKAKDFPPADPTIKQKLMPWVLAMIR
log2 fold change [1]: -0.054 | log2 fold change [2]: 0.007 | log2 fold change [3]: 0.009 | log2 fold change [4]: -0.079 | log2 fold change [5]: -0.079 | log2 fold change [6]: 0.076 | log2 fold change [7]: -0.005 | log2 fold change [8]: -0.124 | log2 fold change [9]: 0.139 | log2 fold change [10]: 0.157 | log2 fold change [12]: -0.004 | log2 fold change [13]: 0.011 | log2 fold change [14]: 0.101 | log2 fold change [15]: -0.062 | log2 fold change [16]: 0.064 | log2 fold change [17]: -0.063 | log2 fold change [18]: 0.081 | log2 fold change [19]: 0.009 | log2 fold change [20]: -0.018

FHOD1 (UniProt Q9Y613)
Sequence of UniProt Q9Y613 (Q9Y613 whole entry, looked up): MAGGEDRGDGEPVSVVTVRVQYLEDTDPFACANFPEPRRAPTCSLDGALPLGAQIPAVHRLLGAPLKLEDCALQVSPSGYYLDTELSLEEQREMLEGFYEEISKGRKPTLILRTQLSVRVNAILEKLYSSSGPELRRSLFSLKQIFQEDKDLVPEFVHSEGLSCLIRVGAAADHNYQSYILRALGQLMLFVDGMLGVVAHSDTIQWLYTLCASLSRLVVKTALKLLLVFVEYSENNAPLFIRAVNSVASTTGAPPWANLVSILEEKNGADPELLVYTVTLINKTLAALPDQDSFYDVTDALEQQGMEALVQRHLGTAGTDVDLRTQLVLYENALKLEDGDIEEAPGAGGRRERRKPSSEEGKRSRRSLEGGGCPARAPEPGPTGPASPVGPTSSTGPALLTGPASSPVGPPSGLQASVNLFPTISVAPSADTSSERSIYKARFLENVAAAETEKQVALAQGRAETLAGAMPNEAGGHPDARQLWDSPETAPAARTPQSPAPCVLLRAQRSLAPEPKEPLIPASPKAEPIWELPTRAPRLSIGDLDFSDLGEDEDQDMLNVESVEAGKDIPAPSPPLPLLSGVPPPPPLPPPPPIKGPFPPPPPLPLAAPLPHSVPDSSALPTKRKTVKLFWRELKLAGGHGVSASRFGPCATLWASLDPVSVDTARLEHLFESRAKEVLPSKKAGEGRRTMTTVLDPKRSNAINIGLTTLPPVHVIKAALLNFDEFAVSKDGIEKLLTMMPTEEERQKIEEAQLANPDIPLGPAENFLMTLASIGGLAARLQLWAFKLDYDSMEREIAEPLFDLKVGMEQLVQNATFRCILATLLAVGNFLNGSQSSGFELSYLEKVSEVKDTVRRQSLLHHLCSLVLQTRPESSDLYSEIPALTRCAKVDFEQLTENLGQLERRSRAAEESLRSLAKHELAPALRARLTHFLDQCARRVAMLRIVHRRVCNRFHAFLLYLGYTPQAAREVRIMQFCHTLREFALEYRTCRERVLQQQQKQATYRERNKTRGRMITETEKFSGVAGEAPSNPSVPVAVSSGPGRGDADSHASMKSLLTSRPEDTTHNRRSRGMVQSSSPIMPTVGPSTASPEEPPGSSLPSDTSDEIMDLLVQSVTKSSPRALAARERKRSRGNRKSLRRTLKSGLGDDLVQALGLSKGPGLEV
log2 fold change [1]: -0.053 | log2 fold change [2]: 0.011 | log2 fold change [3]: 0.042 | log2 fold change [4]: 0.193 | log2 fold change [5]: 0.035 | log2 fold change [6]: -0.197 | log2 fold change [7]: 0.148 | log2 fold change [8]: 0.458 | log2 fold change [9]: 0.07 | log2 fold change [11]: -0.288 | log2 fold change [12]: 0.073 | log2 fold change [13]: -0.063 | log2 fold change [14]: -0.09 | log2 fold change [15]: 0.365 | log2 fold change [16]: -0.002 | log2 fold change [17]: -0.134 | log2 fold change [18]: 0.132 | log2 fold change [19]: 0.024 | log2 fold change [20]: 0.044

FERMT3 (UniProt Q86UX7)
Sequence of UniProt Q86UX7 (Q86UX7 whole entry, looked up): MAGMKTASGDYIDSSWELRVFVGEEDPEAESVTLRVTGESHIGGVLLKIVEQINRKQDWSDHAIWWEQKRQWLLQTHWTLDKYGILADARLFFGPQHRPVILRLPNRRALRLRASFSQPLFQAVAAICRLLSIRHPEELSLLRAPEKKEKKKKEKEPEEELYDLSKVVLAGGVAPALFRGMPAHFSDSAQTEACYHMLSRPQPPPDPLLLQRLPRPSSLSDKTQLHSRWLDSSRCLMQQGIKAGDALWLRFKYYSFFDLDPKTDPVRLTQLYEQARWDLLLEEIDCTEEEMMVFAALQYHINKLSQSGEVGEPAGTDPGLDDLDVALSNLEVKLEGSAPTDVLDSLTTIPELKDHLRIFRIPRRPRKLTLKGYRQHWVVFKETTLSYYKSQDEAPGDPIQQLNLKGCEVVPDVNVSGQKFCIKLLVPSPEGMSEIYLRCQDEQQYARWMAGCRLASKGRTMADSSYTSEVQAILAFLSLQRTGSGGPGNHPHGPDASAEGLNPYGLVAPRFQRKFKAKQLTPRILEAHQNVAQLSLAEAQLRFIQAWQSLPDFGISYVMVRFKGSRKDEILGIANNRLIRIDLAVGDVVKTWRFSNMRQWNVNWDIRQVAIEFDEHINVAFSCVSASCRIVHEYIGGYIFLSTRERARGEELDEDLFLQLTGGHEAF
log2 fold change [1]: -0.019 | log2 fold change [2]: -0.036 | log2 fold change [3]: -0.039 | log2 fold change [4]: 0.01 | log2 fold change [5]: -0.048 | log2 fold change [6]: -0.091 | log2 fold change [7]: -0.022 | log2 fold change [8]: -0.002 | log2 fold change [9]: -0.009 | log2 fold change [10]: 0.003 | log2 fold change [11]: 0.019 | log2 fold change [12]: -0.024 | log2 fold change [13]: 0.037 | log2 fold change [14]: 0.054 | log2 fold change [15]: -0.013 | log2 fold change [16]: 0.036 | log2 fold change [17]: 0.083 | log2 fold change [18]: 0.03 | log2 fold change [19]: 0.048 | log2 fold change [20]: 0.019

FUT8 (UniProt Q9BYC5)
log2 fold change [1]: -0.02 | log2 fold change [2]: 0.064 | log2 fold change [3]: -0.098 | log2 fold change [4]: -0.087 | log2 fold change [5]: 0.019 | log2 fold change [6]: -0.133 | log2 fold change [7]: 0.053 | log2 fold change [8]: 0.065 | log2 fold change [9]: 0.105 | log2 fold change [10]: 0.077 | log2 fold change [11]: -0.05 | log2 fold change [12]: -0.047 | log2 fold change [14]: 0.037 | log2 fold change [15]: 0.064 | log2 fold change [16]: -0.417 | log2 fold change [18]: 0.048 | log2 fold change [19]: -0.048 | log2 fold change [20]: -0.014

H1FX (UniProt Q92522)
Sequence of UniProt Q92522 (Q92522 whole entry, looked up): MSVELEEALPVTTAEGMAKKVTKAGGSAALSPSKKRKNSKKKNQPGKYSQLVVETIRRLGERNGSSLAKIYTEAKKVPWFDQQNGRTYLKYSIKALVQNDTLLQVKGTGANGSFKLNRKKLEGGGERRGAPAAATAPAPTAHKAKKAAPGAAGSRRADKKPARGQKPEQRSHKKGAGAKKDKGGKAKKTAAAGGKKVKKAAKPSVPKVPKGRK
log2 fold change [1]: -0.171 | log2 fold change [2]: 0.077 | log2 fold change [3]: 0.231 | log2 fold change [4]: 0.204 | log2 fold change [5]: 0.031 | log2 fold change [6]: 0.13 | log2 fold change [7]: 0.09 | log2 fold change [8]: 0.246 | log2 fold change [9]: 0.02 | log2 fold change [10]: -0.718 (active) | log2 fold change [11]: 0.081 | log2 fold change [12]: -0.059 | log2 fold change [13]: -0.106 | log2 fold change [14]: -0.222 | log2 fold change [15]: 0.278 | log2 fold change [16]: -0.083 | log2 fold change [17]: -0.077 | log2 fold change [18]: 0.176 | log2 fold change [19]: -0.034 | log2 fold change [20]: -0.129
